# High-throughput results (PubChem)
# Compounds with a hit are over-represented: about 18% of the library has one in this group of screens.
# IL-1B inflam inh = qHTS for Inhibitors of Inflammasome Signaling: IL-1-beta AlphaLISA Primary Screen; AID 743279, 2014; hit rate 4.7% among 360,000; activity change, % at 57.5 µM; THP-1 LPS/ATP IL-1B secretion, AlphaLISA, 16 h; hits give low values; in the data active = activity change below about -50%; inconclusive = mostly about -30% to -49%
#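 THP-1 cells pretreated 1 hr with compounds (up to 57.5 uM final), then stimulated with LPS (250 ng/mL final) plus ATP (1.25 mM final); secreted IL-1B measured by AlphaLISA after 16 hr, decreased signal indicating inhibition.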
# TDP1 block = qHTS Assay for Inhibitors of Tyrosyl-DNA Phosphodiesterase (TDP1); AID 485290, 2010; Tyrosyl-DNA phosphodiesterase 1 (Homo sapiens), Q9NUW8; recombinant TDP1, AlphaScreen DNA substrate cleavage; Potency, µM (series often up to 130 µM), for inactives: at the highest dose activity change, negative = inhibition, actives largely listed as inhibitors; hit rate 0.28% among 350,000; also: potency is read from the fitted curve at half-maximal effect; nearly all actives have a fitted effect of over 40% in size
# Target sequence (Q9NUW8 whole entry, looked up): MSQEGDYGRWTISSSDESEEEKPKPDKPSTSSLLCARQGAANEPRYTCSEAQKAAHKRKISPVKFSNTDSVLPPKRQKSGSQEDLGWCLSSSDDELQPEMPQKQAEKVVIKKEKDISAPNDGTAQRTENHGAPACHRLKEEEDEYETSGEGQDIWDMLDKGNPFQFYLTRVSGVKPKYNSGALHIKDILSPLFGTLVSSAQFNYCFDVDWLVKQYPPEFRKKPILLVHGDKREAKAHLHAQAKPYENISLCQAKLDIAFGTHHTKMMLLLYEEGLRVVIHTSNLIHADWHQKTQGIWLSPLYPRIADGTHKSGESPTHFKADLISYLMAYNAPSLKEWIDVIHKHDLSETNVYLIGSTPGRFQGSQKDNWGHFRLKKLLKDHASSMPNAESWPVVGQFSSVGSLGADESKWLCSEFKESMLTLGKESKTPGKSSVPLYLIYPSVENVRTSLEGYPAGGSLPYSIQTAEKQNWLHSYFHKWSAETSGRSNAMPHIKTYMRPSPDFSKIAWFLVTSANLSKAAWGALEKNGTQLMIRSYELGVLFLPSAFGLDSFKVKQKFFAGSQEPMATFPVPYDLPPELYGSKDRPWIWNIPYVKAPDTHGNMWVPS
#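 Tdp1 1 nM final; 15 min RT w/ cpd; substrate 15 nM, 5 min; beads 10 ug/ml, 10 min; AlphaScreen read. Neg ctrl: no enzyme.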
# CtBP-E1A blk = qHTS Assay for Inhibitors of the CtBP/E1A Interaction; AlphaScreen GST-E1A/His-CtBP binding, 1536-well; hits give low values; activity change, % (no concentration beside the values); hit rate 0.49% among 340,000; AID 651724, 2012; in the data active = activity change below about -65%; inconclusive = mostly about -30% to -63%
#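 Protein mix (5X: 125 nM each GST-E1A, His-CtBP) was incubated with pinned compound 2 h at 37 deg C in dark, in 50 mM Tris pH 8.0 buffer with 300 mM NaCl. Glutathione donor and nickel acceptor beads followed; AlphaScreen signal read after 1 h.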
# Six1-Eya2 inh = qHTS Assay for Inhibitors of the Six1/Eya2 Interaction | Homeobox protein SIX1 (Homo sapiens) + Protein phosphatase EYA2 (Homo sapiens), … | hit rate 0.56% among 360,000 | activity change, % (test concentration not listed) | AlphaScreen GST-Six1/His-Eya2 binding, biochemical; hits give low values; in the data active = activity change below about -65%; inconclusive = mostly about -30% to -63%
#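 GST-Six1 + His-Eya2 (5X stock: 250/500 nM); Tris pH 8.0, 300 mM NaCl, 0.05% BSA, 0.02% Tween 20; GSH donor/Ni acceptor beads; 1 h 37 °C dark; AlphaScreen readout.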
# DT40 TDP1 no CPT = qHTS for Inhibitors of human tyrosyl-DNA phosphodiesterase 1 (TDP1): qHTS in cells in absence of CPT; DT40 Tdp1-/- hTDP1 cells, no CPT, ATP luminescence, 48 h; hit rate 15% among 420,000; AID 686978, 2013; Potency, µM (series often up to 46.2 µM), without a hit: at the top dose activity change, negative = growth inhibition, most hits filed as inhibitors; also: potency is read from the fitted curve at half-maximal effect; nearly all actives have a fitted effect of over 55% in size
#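 Compound effects on proliferation are scored in DT40 Tdp1-/-;hTDP1 cells in the absence of CPT. ATP levels (CellTiter-Glo luminescence) are recorded after a ≥48 hr, 37 °C incubation.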
# TDP1 cell CPT = qHTS for Inhibitors of human tyrosyl-DNA phosphodiesterase 1 (TDP1): qHTS in cells in presence of CPT; Potency, µM (doses to about 46.2 µM), inactives show at the highest dose activity change, negative = growth inhibition, actives largely listed as inhibitors; chicken DT40 Tdp1-/-;hTDP1 cells + 20 nM CPT, ATP luminescence, 48 h; AID 686979, 2013; hit rate 12% among 420,000; also: potency is read from the fitted curve at half-maximal effect; nearly all actives have a fitted effect of over 55% in size
#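 Chicken DT40 Tdp1-/- cells stably complemented with human TDP1 were seeded at 400 cells/well in medium containing 20 nM camptothecin, exposed to pin-transferred compounds, and grown at 37 °C for at least 48 hr. Viability was read as ATP luminescence.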
# * marks the source's active call; other numbers are inactive results; ? = inconclusive; . = no result shown; ! = not active in a repeat; [ ] = remark or other dose. Unless noted, calls follow the shape of the dose curve; as a rule, active = well fitted curve in the direction sought with a large enough effect; inconclusive = small, poorly fitted or top-dose-only effect, or another doubt; inactive = no such curve, though single readings can be large; an effect the other way counts as inactive or inconclusive. % is scaled to controls: 0 for no effect and ±100 for the full control effect.
SMILES,IL-1B inflam inh,TDP1 block,CtBP-E1A blk,Six1-Eya2 inh,DT40 TDP1 no CPT,TDP1 cell CPT
CCCNC(=O)Nc1nnc(C2CC2)s1,14.0,.,14.9,8.1,5.1%,-3.2%
COc1ccc(/C=C/C(=O)c2ccc(Cl)s2)cc1O,-26.5,6.5%,3.4,-1.9,18.4µM*,?
CCOc1nc2ccccc2cc1/C=C/C(=O)O,21.5,3.6%,7.3,-1.1,-15.0%,-15.9%
CC1CC(C)CN(C(=O)C2CCC(CNc3c(N4CCCCC4)c(=O)c3=O)CC2)C1 (stereo not given),-12.6,.,.,2.2,2.1%,-16.6%
CCOC(=O)c1ccc(N2C(=O)c3n[nH]c(-c4ccco4)c3C2c2ccccc2OC)cc1 (stereo not given),.,9.3%,.,.,6.51µM*,18.4µM*
O=C(NCCN1CCN(c2ccccc2F)CC1)c1cccn2c(=O)c3ccccc3nc12,8.4,6.0%,-2.7,-3.8,16.4µM*,?
CCCOc1ccc(C(=O)Nc2cc(-c3nn4c(C)nnc4s3)ccc2C)cc1,64.4,-4.9%,6.6,2.9,-12.8%,?
CCOC(=O)[C@H]1[C@H]2COc3ccc(Cl)cc3[C@@H]2N2C(=O)CN(Cc3ccco3)C(=O)[C@@]12C,-9.9,2.6%,-25.7,3.5,?,25.9µM*
O=C(O)/C=C/C(=O)c1ccc(O)cc1,3.5,4.7%,-5.7,-7.7,-2.2%,0.3%
COc1ccc(/C=N/NC(=O)c2nn(-c3ccc(Cl)cc3)c(=O)c3c(N)scc23)cc1,-1.0,-1.9%,-20.4,-6.9,2.59µM*,5.8µM*
Cc1ccc(-n2cnc3cc(C(=O)NCCC4=CCCCC4)ccc32)c(C)c1,.,7.8%,.,.,?,?
FC(F)(F)c1cccc(N2CCN(Cc3cccnc3)CC2)c1,12.1,2.8%,-0.2,-1.4,-17.2%,-21.9%
CN(C)CC1CCC/C(=C/c2ccc(Cl)cc2)C1=O (stereo not given),-24.3,.,10.5,-4.2,0.581µM*,0.517µM*
CC(C)(C)OC(=O)N1CCC(C(=O)Nc2ccc(C(=O)NCc3ccccc3)cc2)CC1,13.9,.,-0.5,-2.4,14.6µM*,16.4µM*
COc1cc(O)c(C(=O)/C=C/c2ccccc2)c(O)c1,.,7.9%[21 µM],.,.,.,.
COc1ccc2oc(-c3ccc(C)c(NC(=O)CSc4ccc(Cl)cc4)c3)nc2c1,-7.6,0.6%,2.1,1.2,?,-32.9%
CC(=O)c1c(C)[nH]c(C(=O)OCC(=O)c2c(N)n(C)c(=O)n(C)c2=O)c1C,.,5.1%,.,.,.,.
CC1(C(=O)NS(=O)(=O)c2ccccc2C(F)(F)F)CCN1C(=O)CCc1ccccc1 (stereo not given),-54.0*,.,12.3,6.0,7.5%,9.1%
CC(C(=O)NCC1CCCCC1)N1CCN(S(=O)(=O)c2ccccc2F)CC1 (stereo not given),23.2,0.0%,4.4,-0.6,-16.1%,-24.4%
Cc1ccc(-n2nc3c(c2NC(=O)c2ccco2)CS(=O)C3)c(C)c1 (stereo not given),-4.3,.,-9.2,1.7,-7.6%,-20.5%
O=C(CN1CCOCC1)Nc1ccccc1Sc1ccc(Cl)cc1,-59.0*,5.4%,-0.5,10.9,6.51µM*,?
CCc1cccc2[nH]c3cc([N+](=O)[O-])ccc3c12,-19.4,0.0%,0.0,-1.6,?,-2.2%
COc1ccc2nccc(/C=C/c3ccc(N(C)C)cc3)c2c1,.,.,.,.,11.2µM*,?
CCCCC[C@H](C)N1C[C@@H](COCc2ccccc2)Oc2cc(N3CC[C@H](N(C)C)C3)ccc2S1(=O)=O,-50.1*,.,-8.0,-23.7,?,?
CCS(=O)(=O)c1ncc(Cl)c(C(=O)Nc2ccccc2OC)n1,-94.2*,.,5.8,-4.2,1.03µM*,1.03µM*
SMILES,IL-1B inflam inh,TDP1 block,CtBP-E1A blk,Six1-Eya2 inh,DT40 TDP1 no CPT,TDP1 cell CPT
Cc1cccc(N2CCN(C(=O)C3CCN(C(=O)c4cc5sccc5n4C)CC3)CC2)c1C,.,5.9%,.,.,8.2µM*,11.6µM*
COc1cc(NC(=O)Cn2c(=O)n(Cc3ccccc3)c(=O)c3oc4ccccc4c32)cc(OC)c1,.,0.0%,.,.,-12.0%,-4.3%
COC(=O)c1ccc2c(=O)n3nc(Nc4cc(OC)ccc4OC)sc3nc2c1,.,0.5%,.,.,-17.0%,?
CCOC(=O)c1ccc(N2C(=O)c3n[nH]c(C)c3C2c2ccccc2OC)cc1 (stereo not given),.,4.7%,.,.,18.4µM*,16.4µM*
O=S(=O)(CCN(CCS(=O)(=O)C(F)(F)F)CC1CCCO1)C(F)(F)F (stereo not given),-5.7,0.0%,5.6,6.1,2.31µM*,2.31µM*
COc1cc(NC(=O)CN(C)C2CCCCC2)c(C)cc1[N+](=O)[O-],-7.9,2.3%,-2.5,-2.6,?,-69.2%
COC(=O)c1c(C)oc2ccc(N(C(=O)c3ccncc3)S(=O)(=O)c3c(C)cc(C)cc3C)cc12,.,.,.,.,1.16µM*,1.84µM*
Cc1cc(C(=O)OCC(=O)Nc2cccc(S(N)(=O)=O)c2)c(C)o1,12.0,1.1%,-68.4*,-15.5,4.3%,-3.5%
COc1ccccc1N1CCN(C(=O)c2cccc(S(=O)(=O)N3c4ccccc4CC3C)c2)CC1 (stereo not given),.,.,-17.6,-15.7,?,23.1µM*
CN(C)c1ccc(C(CNC(=O)c2ccccc2)N2CCc3ccccc32)cc1 (stereo not given),.,13.8%,.,.,14.6µM*,7.31µM*
CC(=O)Oc1ccc2ccccc2c1C(NC(=O)Cc1ccccc1)c1ccc(Cl)cc1 (stereo not given),-18.0,-2.0%,-0.9,-5.8,20.6µM*,?
COCC(C)N1CCC(n2nccc2NC(=O)CCOc2ccccc2)CC1 (stereo not given),0.1,2.8%,0.9,-2.7,-14.9%,-2.3%
